# From PubChem BioAssay AID743293 (Broad Institute, 2014)
# Potency and affinity values are given separately. Activity calls are given as the source filed them.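 Rule for the calls: active = compounds lowering fluorescence with a fitted half-maximal concentration at or below a set limit tied to top dose; inconclusive = flat curve with 30 to 70% inhibition, or poor fit; inactive = the rest.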
# Target: Caspase-9 (Homo sapiens) (UniProt P55211)
# Assay: caspase-9 enzyme inhibition, dose response, selectivity assay for caspase-6 inhibitor project, biochemical, fluorescence, plate reader, cherry-picked samples (AID 743293)
# Chain of Caspase-9 (Homo sapiens) (P55211 whole entry, looked up): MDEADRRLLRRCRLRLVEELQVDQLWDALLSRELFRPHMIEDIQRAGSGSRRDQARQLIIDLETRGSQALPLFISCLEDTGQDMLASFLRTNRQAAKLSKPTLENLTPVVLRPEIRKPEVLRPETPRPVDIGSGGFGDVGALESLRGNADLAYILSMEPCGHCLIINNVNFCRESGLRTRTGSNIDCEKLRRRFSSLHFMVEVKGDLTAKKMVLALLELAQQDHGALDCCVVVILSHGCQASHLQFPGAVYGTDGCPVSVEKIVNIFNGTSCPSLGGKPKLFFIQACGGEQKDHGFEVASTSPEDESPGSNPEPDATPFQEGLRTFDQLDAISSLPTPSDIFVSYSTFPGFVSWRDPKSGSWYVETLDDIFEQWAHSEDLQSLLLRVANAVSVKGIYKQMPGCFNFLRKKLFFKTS
smiles,measurement,value
CC(Cc1ccc(O)cc1)NCC(O)c1ccc(O)c(O)c1 (stereo unspecified),outcome,inactive
